TDP1 cell CPT: growth inhibition of DT40 Tdp1-/-;hTDP1 cells with camptothecin (screen for TDP1 inhibitors). chicken DT40 Tdp1-/-;hTDP1 cells + 20 nM CPT, ATP luminescence, 48 h. Potency, µM (top dose mostly 46.2 µM), inactives show at the highest dose activity change, negative = growth inhibition, actives largely listed as inhibitors. 12% of 420,000 active. AID 686979; also: nearly all actives have a fitted effect of over 55% in size
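Chicken DT40 Tdp1-/- cells stably complemented with human TDP1 were seeded at 400 cells/well in medium containing 20 nM camptothecin, exposed to pin-transferred compounds, and grown at 37 °C for at least 48 hr. Viability was read as ATP luminescence.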
TDP1 inh: TDP1 (human) enzyme inhibition. Q9NUW8. recombinant TDP1, AlphaScreen DNA substrate cleavage. Potency, µM (doses to about 130 µM), inactives show top-dose activity change, negative = inhibition, most hits filed as inhibitors. 0.28% of 350,000 active. AID 485290; also: nearly all actives have a fitted effect of over 40% in size
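Tdp1 1 nM final; 15 min RT w/ cpd; substrate 15 nM, 5 min; beads 10 ug/ml, 10 min; AlphaScreen read. Neg ctrl: no enzyme.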
VDR inhibitor: vitamin D3 receptor (human) inhibition; P11473; 0.93% of 400,000 active; Potency, µM, for the others: max response, negative = inhibition, hits mostly inhibitors; VDR-SRC2-3 peptide fluorescence polarization, 2 h
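Signal is fluorescence polarization, reporting how far test compounds block the interaction of VDR with the SRC2-3 coregulator peptide after a 2 h room-temperature incubation.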
GCN5L2 inh: inhibitors of human GCN5L2 histone acetyltransferase | GCN5L2 HAT assay, ThioGlo1 CoA-SH fluorescence | Potency, µM (series often up to 58.9 µM), for the others: top-dose activity change, negative = inhibition, hits mostly inhibitors | 0.21% of 390,000 active
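Titration-based screen in which CoA formation is detected via maleimide probe ThioGlo1 (50uM) turning fluorescent on thiol reaction; substrates H3(1-25) 75uM and acetyl-CoA 70uM, GCN5L2 20nM, 20 min incubation at room temperature.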
TDP1 cell noCPT: qHTS for Inhibitors of human tyrosyl-DNA phosphodiesterase 1 (TDP1): qHTS in cells in absence of CPT. Potency, µM (top dose mostly 46.2 µM), inactives show top-dose activity change, negative = growth inhibition, actives largely listed as inhibitors. 15% of 420,000 active. AID 686978, 2013. DT40 Tdp1-/- hTDP1 cells, no CPT, ATP luminescence, 48 h; also: nearly all actives have a fitted effect of over 55% in size
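DT40 Tdp1-/-;hTDP1 cells, no CPT (DMSO vehicle only), 400 cells/well; compounds pin-transferred; ≥48 hr, 37 °C; CellTiter-Glo 30 min RT dark, luminescence read.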
PLK1 PBD inh: inhibitors of human PLK1 polo-box domain binding. P53350. Plk1 PBD binding of FITC phosphopeptide, fluorescence polarization. Potency, µM, inactives show max response, negative = inhibition, actives largely listed as inhibitors. 2.8% of 360,000 active; also: series mostly up to about 57 µM; nearly all actives have a fitted effect of over 65% in size
Target sequence (P53350 whole entry, looked up, the tested form may be a part): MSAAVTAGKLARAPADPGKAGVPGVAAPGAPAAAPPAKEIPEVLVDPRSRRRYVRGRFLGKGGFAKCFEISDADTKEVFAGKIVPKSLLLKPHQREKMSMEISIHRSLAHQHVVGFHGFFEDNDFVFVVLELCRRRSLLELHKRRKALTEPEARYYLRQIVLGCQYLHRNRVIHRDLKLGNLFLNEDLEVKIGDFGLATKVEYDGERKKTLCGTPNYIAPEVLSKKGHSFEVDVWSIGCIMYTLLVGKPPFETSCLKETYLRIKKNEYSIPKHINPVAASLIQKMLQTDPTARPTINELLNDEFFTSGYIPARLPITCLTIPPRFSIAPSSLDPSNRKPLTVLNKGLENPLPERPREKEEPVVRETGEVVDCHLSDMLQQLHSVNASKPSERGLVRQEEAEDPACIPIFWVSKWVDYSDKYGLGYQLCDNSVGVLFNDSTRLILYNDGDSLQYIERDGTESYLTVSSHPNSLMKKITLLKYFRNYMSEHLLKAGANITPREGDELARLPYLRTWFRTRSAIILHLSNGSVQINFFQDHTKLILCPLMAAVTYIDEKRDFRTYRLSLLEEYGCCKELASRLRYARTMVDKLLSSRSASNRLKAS
An asterisk follows results filed as active; ? = inconclusive; / = no result given; [ ] = remark or other dose. Compounds with a hit are over-represented: about 18% of the library has one in this group of screens. Calls follow the shape of the dose curve; as a rule, active = well fitted curve in the direction sought with a large enough effect; inconclusive = small, poorly fitted or top-dose-only effect, or another doubt; inactive = no such curve, though single readings can be large; an effect the other way counts as inactive or inconclusive. % is scaled to controls: 0 for no effect and ±100 for the full control effect; potency is read from the fitted curve at half-maximal effect.

SMILES | TDP1 cell CPT | TDP1 inh | VDR inhibitor | GCN5L2 inh | TDP1 cell noCPT | PLK1 PBD inh
CCC(C(=O)Nc1c(C)cccc1C)n1c(-c2cnc(C)cn2)nc2ccccc21 (configuration not stated) | -10% | / | / | / | -27% | -1%
O=C(CSc1nnc(-c2ccc(O)cc2)o1)Nc1ccccc1Br | -13% | / | -11% | -3% | -25% | -19%
Cc1cc2nc(CCl)cc(=O)n2[nH]1 | 3% | ? | 23% | ? | -17% | 4%
Cc1nc2ccc(NC(=O)c3ccc(S(=O)(=O)N(C)C)cc3)cc2s1 | -16% | 1% | -10% | -3% | 3% | -1%
NC(=O)NC(=O)c1nccnc1C(=O)O | -1% | -3% | -18% | -4% | -20% | -12%
O=C(CC1N=C2c3ccccc3N=C(SCc3cccc(Cl)c3)N2C1=O)NC1CCCCC1 (configuration not stated) | 16µM* | 0% | 7% | -7% | 18µM* | /
Cc1cccc(N2CCN(C(=O)C3CCN(S(=O)(=O)c4c(C)noc4C)CC3)CC2C)c1 (configuration not stated) | 8.2µM* | 7% | 16% | -2% | 9.2µM* | -5%
CNS(=O)(=O)c1cn(CC(=O)N2CCN(c3ccc(OC)cc3)CC2)cc1S(=O)(=O)NC | -21% | 6% | 1% | -15% | ? | /
CCOc1ccc(CNC(=O)c2cnc3sc(N(CC)CC)nn3c2=O)cc1 | ? | 7% | 9% | -3% | ? | /
C=C[C@@H]1c2cc(C)ccc2N(S(=O)(=O)c2ccc(C)cc2)[C@H](c2ccccc2)C1(C#N)C#N | 7.9µM* | 0% | -4% | 0% | 10µM* | -14%
Cc1noc(C)c1NC(=O)N(C)C[C@H]1Oc2ccc(NC(=O)Nc3ccc4c(c3)OCO4)cc2C(=O)N([C@H](C)CO)C[C@@H]1C | 1% | 0% | 3% | 1% | 2% | -5%
CC[C@H](C)[C@H](NC(=O)[C@H](CCC(=O)O)NC(=O)[C@@H](N)CO)C(=O)N[C@@H](CCC(N)=O)C(=O)N[C@@H](CC(C)C)C(=O)N[C@@H](CCSC)C(=O)N[C@@H](Cc1cnc[nH]1)C(=O)N[C@@H](CC(N)=O)C(=O)N[C@@H](CC(C)C)C(=O)NCC(=O)N[C@@H](CCCCN)C(=O)N[C@@H](Cc1cnc[nH]1)C(=O)N[C@@H](CC(C)C)C(=O)N[C@@H](C)C(=O)N[C@@H](CO)C(=O)N[C@H](C(=O)N[C@@H](CCC(=O)O)C(=O)N[C@@H](CCCNC(=N)N)C(=O)N[C@@H](CCSC)C(=O)N[C@@H](CCC(N)=O)C(=O)N[C@@H](Cc1c[nH]c2ccccc12)C(=O)N[C@@H](CC(C)C)C(=O)N[C@@H](CCCNC(=N)N)C(=O)N[C@@H](CCCCN)C(=O)N[C@@H](CCCCN)C(=O)N[C@@H](CC(C)C)C(=O)N[C@@H](CCC(N)=O)C(=O)N[C@@H](CC(=O)O)C(=O)N[C@H](C(=O)N[C@@H](Cc1cnc[nH]1)C(=O)N[C@@H](CC(N)=O)C(=O)N[C@@H](Cc1ccccc1)C(=O)O)C(C)C)C(C)C | / | 11% | 7% | -16% | / | /
CCCCCCN1C[C@H](n2cc(-c3ccc(F)cc3)nn2)[C@@H](O)C[C@@H]1c1ccc(Cl)cc1 | ? | / | / | / | 16µM* | -6%
COc1cc2c(cc1NC(=O)C1CCCO1)oc1ccccc12 (configuration not stated) | ? | 1% | -9% | -7% | ? | -9%
Cc1nn(C)c(C(=O)NNC(=S)NCC(C)C)c1Cl | ? | 0% | -19% | 3% | ? | 1%
FC(F)(F)c1cc(CN2CCC3(CCNCC3)CC2)cc(C(F)(F)F)c1 | 6.5µM* | / | -7% | 1% | 4.6µM* | /
COc1ccc(C(O)c2nc(-c3cccc(C(=O)O)c3)cs2)cc1 (configuration not stated) | -9% | / | / | / | 0% | -9%
Cc1ccc(S(=O)(=O)c2cccc(S(=O)(=O)N3CCCC3)c2)cc1S(=O)(=O)N1CCCC1 | 21µM* | -2% | 5% | -1% | 18µM* | -1%
CC(C)(CN1CCCC1)NS(=O)(=O)c1ccc(Cl)cc1 | 3% | / | 12% | -1% | -23% | -7%
Cc1ccc(S(=O)(=O)Nc2cc(Cl)c3oc4c(c3c2)CCCC4)cc1 | ? | 0%[12.3 µM] | -4% | ? | 13µM* | /
CCOC(=O)Cc1cc(-c2ccc(OC)cc2)nc2ccc3ccccc3c12 | 18µM* | -9% | -15% | -3% | ? | -5%
Cc1cccc(C(=O)Nc2nnc(-c3ccco3)o2)c1 | 23µM* | 2% | 12% | -5% | 10µM* | 2%
Cc1ccc(S(=O)(=O)c2cn(Cc3ccccc3F)c3cc4c(cc3c2=O)OCO4)cc1 | 5.8µM* | 6% | 1% | -4% | ? | /
CCCCCCCCNC(CO)(CO)CO | -26% | / | -2% | -2% | -24% | -4%
Cc1cc(/C=C2\C=Cc3ccccc32)ccc1N(C)C | ? | / | / | / | -21% | /
SMILES | TDP1 cell CPT | TDP1 inh | VDR inhibitor | GCN5L2 inh | TDP1 cell noCPT | PLK1 PBD inh
CCOC(=O)N1CCC(NC(=O)c2cc3c(-c4ccc(OC)c(OC)c4)nn(C)c3s2)CC1 | ? | 2% | -6% | -5% | 21µM* | 2%
COC(=O)NCC(c1cccnc1)N1CCN(c2ccccc2F)CC1 (configuration not stated) | 2% | 0% | -6% | -4% | 7% | -4%
O=C(COc1cccnc1[N+](=O)[O-])N1N=C(c2ccc(Cl)cc2)CC1c1ccco1 (configuration not stated) | ? | 5% | -2% | -11% | 2.9µM* | 3%
Cn1nc(C(C)(C)C)cc1C(=O)N1CCCCC1c1cc(C(=O)Nc2ccccc2Cl)no1 (configuration not stated) | 21µM* | / | / | / | 21µM* | -11%
CCCN1CCN(C(=O)c2ccc(S(=O)(=O)N(C)c3ccccc3OC)cc2)CC1 | ? | / | / | / | -4% | 2%
CCCN1C(=O)SC(CC(=O)Nc2cccc3ccccc23)C1=O (configuration not stated) | 16µM* | 4%[56.1 µM] | 5% | -7% | 16µM* | -17%
COc1ccc(CNc2nc3c(-c4cccc(F)c4)nnn3c3ccccc23)cc1 | ? | 6% | -7% | 1% | ? | /
O=C(NC1CCOc2ccccc21)c1ccc(Cl)nc1 (configuration not stated) | 14% | 0% | -12% | -3% | 6% | -4%
Cc1nn(Cc2c(F)c(F)c(F)c(F)c2F)c(C)c1NC(=O)c1cccc(COc2ccc(Cl)cc2)c1 | 10µM* | 1% | 7% | -7% | 7.3µM* | -9%
CN(C(=O)c1ccccc1Cl)C1CCCCC1 | -7% | 0% | -3% | -4% | -18% | -6%
CCCN1CCN(C(=O)c2c(Cl)cnn2C)CC1 | -7% | -1% | 7% | -12% | 11% | 0%
O=C(CN1C(=O)C2C3C=CC(C3)C2C1=O)OCC(=O)c1ccc(Cl)c([N+](=O)[O-])c1 (configuration not stated) | 21µM* | / | -9% | / | ? | -22%
